Screening results deposited in PubChem by National Center for Advancing Translational Sciences (NCATS).
FLuc modulator = counter-screen for miR-21 project: firefly luciferase inhibitors or activators; AID 588342; P08659; 360,000 compounds, 6.9% hits; Potency, µM (series often up to 57.5 µM), inactives show at the top dose activity change, negative = inhibition, hits mostly inhibitors; purified FLuc, Km substrates, luminescence inhibition;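 further: plate controls were vehicle for no effect and reference inhibitor for full effect; nearly all actives have a fitted effect of over 55% in size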
Target sequence (P08659 whole entry, looked up): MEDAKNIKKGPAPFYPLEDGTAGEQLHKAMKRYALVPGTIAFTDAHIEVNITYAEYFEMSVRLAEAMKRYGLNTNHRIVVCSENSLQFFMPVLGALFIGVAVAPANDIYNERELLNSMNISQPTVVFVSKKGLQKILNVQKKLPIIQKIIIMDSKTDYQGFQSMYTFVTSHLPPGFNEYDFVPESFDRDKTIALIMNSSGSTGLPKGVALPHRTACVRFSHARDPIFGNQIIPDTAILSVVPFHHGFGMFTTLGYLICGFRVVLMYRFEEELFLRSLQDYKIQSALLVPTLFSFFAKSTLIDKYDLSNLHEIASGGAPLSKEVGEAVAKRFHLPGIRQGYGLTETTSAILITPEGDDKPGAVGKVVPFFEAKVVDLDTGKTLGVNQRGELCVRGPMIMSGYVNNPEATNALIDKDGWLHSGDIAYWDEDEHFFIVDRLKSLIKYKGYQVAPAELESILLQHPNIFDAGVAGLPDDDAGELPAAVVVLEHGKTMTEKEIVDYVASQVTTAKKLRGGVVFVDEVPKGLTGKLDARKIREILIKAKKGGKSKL
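Purified P. pyralis luciferase (10nM final) with 10uM D-luciferin and 10uM ATP (Km levels) in 50mM Tris acetate pH 7.5, 10mM Mg acetate, 0.01% Tween-20, 0.05% BSA; qHTS 6-point titration, ~60 µM downward; luminescence read.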
ELG1 genotox = genotoxicity induction in ELG1-luciferase HEK293T cells; HEK293T ELG1-luciferase reporter, luminescence, 16 h; Potency, µM (highest dose often 46 µM), inactives show at the highest dose activity change, positive = activation, most hits filed as activators; 330,000 compounds, 1.3% hits; AID 504466; further: % of control where 0% means no effect; nearly all actives have a fitted effect of over 60% in size
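HEK293T cells expressing luciferase-tagged ELG1 were exposed to compound or DMSO vehicle for 16 hr at 37 °C and 5% CO2. Luciferase activity was then measured with ONE-Glo after 30 min at room temperature.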
Rab9 prom act = activators of Rab9 promoter; Huh7 Rab9 promoter-luciferase reporter, luminescence, 24 h; Potency, µM (doses to about 9.22 µM), for inactives: at the top dose activation, negative = inhibition, hits mostly activators; 320,000 compounds, 2.8% hits; AID 485297; further: % of control where 0% means no effect; nearly all actives have a fitted effect of over 60% in size
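Measured in stably transfected Huh7 cells bearing a Rab9 promoter–luciferase construct: 24 h compound treatment at 37 °C, followed by luminescence detection.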
ELG1 DNA repair = ELG1-dependent DNA repair inhibition; HEK293T ELG1-luciferase reporter, luminescence, 16 h; DNA damage induced by 5-fluorouridine; Potency, µM (doses to about 46.1 µM), for inactives: top-dose activity change, negative = inhibition, most hits filed as inhibitors; 330,000 compounds, 2.3% hits; AID 504467; further: on the % scale 0 is the no-effect control and ±100 the full control effect; nearly all actives have a fitted effect of over 55% in size
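Cells (2,000 per well) received 5-fluorouridine plus test compound or DMSO and were incubated 16 hr at 37 °C, 5% CO2. Luciferase activity was read by luminescence 30 min after ONE-Glo addition; signal suppression marked inhibition of damage-induced ELG1 function.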
SMN2 splice enh = increases expression of the SMN2 splice variant; HEK293 SMN2-luciferase splicing reporter, luminescence, 30-36 h; Potency, µM (doses to about 46.1 µM), for the others: top-dose activity change, positive = activation, most hits filed as activators; 210,000 compounds, 2.8% hits; AID 1458; further: % of control where 0% means no effect; nearly all actives have a fitted effect of over 55% in size
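qHTS luciferase splicing reporter: luminescence rises when SMN2 exon 7 is included in transfected HEK293 cells. Compound exposure lasted 30-36 h at 37C, with 4.5 mM final sodium butyrate as control, followed by a ONE-Glo read.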
NPC1 promoter act = activators of NPC1 promoter. Huh7 NPC1 promoter luciferase reporter, 24 h. Potency, µM (series often up to 9.22 µM), without a hit: at the top dose activation, hits mostly activators. 320,000 compounds, 2.4% hits. AID 485313; further: % of control where 0% means no effect; nearly all actives have a fitted effect of over 60% in size
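Stable NPC1-promoter luciferase Huh7 line; cpd (DMSO) 24 h, 37 °C, 5% CO2; Amplite luciferase reagent 10 min RT; luminescence readout. qHTS format.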
* marks the source's active call; other numbers are inactive results; ? = inconclusive; . = not tested or not shown; [ ] = remark or other dose. The list is not random: actives were taken first. Their share in the collection is about 9.2%. The call rests on the fitted dose curve; in most records, active means well fitted curve in the direction sought with a large enough effect; inconclusive means small, poorly fitted or top-dose-only effect, or another doubt; inactive means no such curve, though single readings can be large; an effect the other way counts as inactive or inconclusive. Potency means the concentration at half of the fitted maximal effect.

SMILES	FLuc modulator	ELG1 genotox	Rab9 prom act	ELG1 DNA repair	SMN2 splice enh	NPC1 promoter act
CCN(CC)c1ccc(NC(=O)Nc2ccccc2C(F)(F)F)cc1	-19%	0%	3.2µM*	?	7%	?
Cc1ccc(CNc2ccc3c(c2)OCO3)cc1	24µM*	.	.	.	-39%	.
CCCc1nnc(SCC(=O)Nc2ccc(Cl)cc2Cl)o1	-2%	-1%	1%	25%	.	5%
CCC(=O)N1CCN(c2ccc(NC(=O)c3cc4ccccc4o3)cc2)CC1	?	-3%	-2%	?	-29%	1%
Cc1cc(C)nc(N/N=C/C=C/c2ccccc2)n1	?	1%	7%	?	1%	-2%
O=S(=O)(c1ccccc1)N1CCC2(CCN(C(c3ccccc3)c3ccccc3)CC2)CC1	.	.	.	.	-8%	.
COC(=O)CN1C(=O)S/C(=C/c2ccc(N3CCCCC3)o2)C1=O	19µM*	15%	?	?	-12%	24%
O=C(Nc1ccc(N2CCCC2)cc1)c1ccccc1F	2.1µM*	?	0.5µM*	?	2.8µM*	0.5µM*
CCOC(=O)c1c(C)oc2ncnc(Nc3ccc(OC)c(OC)c3)c12	-2%	.	.	.	.	.
CCn1c(=N)n(CC(=O)c2ccc(Cl)c(Cl)c2)c2ccccc21	?	15%	4µM*	?	.	4.5µM*
COc1ccc2c(c1)CCc1c(C(=O)N3CCCCCC3)noc1-2	7.6µM*	?	2.8µM*	?	?	1.6µM*
Cc1ccsc1CN(C)C(=O)C1CCC(=O)N(CCc2cccc(F)c2)C1 (stereo not given)	15µM*	?	22%	?	.	?
O=C(Nc1ccc(S(=O)(=O)N2CCCC2)cc1)c1ccc(OCC2CCCO2)cc1 (stereo not given)	2%	-9%	-21%	?	-76%	-21%
COC1=C/C(=C/c2c(N)n3c(nc2=O)sc2cc(S(C)(=O)=O)ccc23)C=CC1=O	9.5µM*	4%	27%	?	.	-1%
Cc1ccccc1NC(=O)COC(=O)/C=C/c1cn(-c2ccccc2)nc1-c1cccnc1	-4%	0%	-7%	?	11%	-6%
COc1cccc(NC(=O)c2ccc3c(c2)C(=O)N(CC2CCCO2)C3=O)c1 (stereo not given)	17µM*	3%	0%	24%	.	3%
O=C(COC(=O)C12CC3CC(CC(O)(C3)C1)C2)Nc1cccc(Br)c1	13µM*	2%	-2%	19%	.	1%
COC(=O)c1cc(S(=O)(=O)N2CCN(C(=O)c3ccco3)CC2)cn1C	3%	1%	-5%	13%	.	2%
O=C(Nc1ccc2c(c1)OCCO2)c1cc2ccccc2o1	1.1µM*	?	0.45µM*	?	1.3µM*	0.89µM*
N#CCCn1c(=O)c(-c2cccs2)nc2cnc(N3CCNCC3)nc21	.	.	.	.	-27%	.
Cc1ccc(C(=O)NNC(=O)COC(=O)COc2ccccc2C#N)cc1	.	1%	-5%	21%	.	-1%
CSc1nsc(/C=C/Nc2ccc(O)cc2C)c1C#N	12µM*	-2%	5%	?	-4%	-1%
Cn1c(NC(=O)/C=C/c2ccco2)cc(=O)n(C)c1=O	?	8%	26%	?	-3%	15%
O=C(Cc1ccccc1)Nc1ccc(NC(=O)c2ccco2)cc1	?	?	24%	2%	.	27%
Cc1c(C(=O)N2CCCC(C(F)(F)F)C2)oc2ccccc12 (stereo not given)	?	2%	3%	?	.	0%
SMILES	FLuc modulator	ELG1 genotox	Rab9 prom act	ELG1 DNA repair	SMN2 splice enh	NPC1 promoter act
Cc1onc(-c2ccccc2)c1C(=O)Nc1nc2c(s1)CCCC2	-2%	4%	-4%	1%	-10%	4%
O=C(Nc1cccc(Cl)c1)C1=Cc2cc(Cl)ccc2OC1	-20%	-6%	-9%	-14%	-4%	-5%
O=C(COC(=O)CNC(=O)C1CCCCC1)Nc1ccc2c(c1)OCCO2	19µM*	6%	2%	1%	-3%	0%
CCc1ccc(NC(=O)Cn2c(=O)n(CCC(C)C)c(=O)c3cccnc32)cc1	5%	.	.	.	-7%	.
CCCC(=O)Nc1cc(OC)c(C(=O)OC)cc1Cl	5%	-1%	-3%	12%	3%	0%
Cc1cccc(NC(=S)N(CCN(C)C)Cc2cc3cccc(C)c3[nH]c2=O)c1	-2%	-2%	-6%	13µM*	-11%	-4%
COC(=O)c1[nH]c2cc(OC)c(OC)cc2c1NC(=O)c1cccc(OC)c1	5.4µM*	-1%	13%	?	-13%	15%
CCOC(=O)c1c(NC(=O)C(C)N2CCN(C(=O)c3ccco3)CC2)sc2c1CCCC2 (stereo not given)	-3%	-7%	-6%	7.3µM*	-22%	-10%
Cc1ccc(OCCn2cnc3ccccc3c2=O)c([N+](=O)[O-])c1	?	?	1.8µM*	?	16µM*	2.8µM*
O=C(Nc1cccc([N+](=O)[O-])c1)c1ccccc1	?	2%	14%	-14%	.	3%
Cc1cccc(OCCCC(=O)Nc2ccc(N(C)C)cc2)c1	8.5µM*	?	?	?	0%	?
Nc1ccc(S(=O)(=O)Nc2nccc(/C=C/c3ccc(Cl)cc3Cl)n2)cc1	1%	8%	1%	24%	.	-1%
CCCN1C(=O)/C(=C/c2ccc(N3CCCC3)c(C)c2)NC1=S	?	3%	0%	10µM*	-32%	0%
CC(=O)Nc1sc2c(c1C#N)CCCC2	3%	.	.	.	-5%	.
Cc1cc(/C=C(\C#N)C(=O)Nc2ccccc2)c(C)n1-c1ccc2c(c1)OCO2	11µM*	-4%	1%	?	-14%	6%
CC(=O)OCC(=O)Nc1ccc(N=Nc2ccccc2)cc1	12µM*	23µM*	2.8µM*	?	6.3µM*	2.8µM*
CC1(C)Cc2c(sc(NC(=O)C(=O)N3CCCC3)c2C(N)=O)CO1	0%	10%	5%	6%	.	-1%
Cc1ccccc1Nc1nc(N)nc(COC(=O)c2c(C)noc2C)n1	.	0%	.	?	.	.
Cc1cc(C)nc(N2CCCC(C(=O)Nc3nc4ccc(S(C)(=O)=O)cc4s3)C2)n1 (stereo not given)	4%	-26%	-1%	16µM*	-24%	-3%
Cc1cccc(OCC(=O)NNc2c3ccccc3nc3ccccc23)c1	?	0%	-22%	15µM*	-59%	-29%
CN(CC(=O)Nc1ccccc1Cl)C(=O)c1cccc(S(=O)(=O)N2CCN(c3ccc(F)cc3)CC2)c1	3.4µM*	1.8µM*	2.2µM*	?	.	1.4µM*
Cc1ccn2c(=O)cc(CSc3nnc(C)s3)nc2c1	0%	.	.	.	.	.
